PubChem BioAssay AID1159580 (chemical genetic matrix, 2015)
Out of some 5,500 compounds screened, about 2,000 (36%) were called active. Not shown: some 18% with an inconclusive outcome. No stated cut-off is given here; in the data, active means normalized growth mostly below about 0.91 (no sharp cut-off); inconclusive means no clear call, values can overlap the other calls; inactive means mostly above about 0.92. This is one part of the list.

Test: chemical genetic growth profiling, strain panel (AID 1159580);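 further: tested at 20 µM; growth read once vehicle control cultures reached saturation at 30 °C; 1 = growth at the plate median or of vehicle wells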
Conditions: growth OD
[1] = S. cerevisiae deletion strains, locus YAL013W, strain DEP1, stronger effect = lower value
[2] = S. cerevisiae deletion strains, locus YBR229C, strain ROT2, stronger effect = lower value
[3] = S. cerevisiae deletion strains, locus YDL101C, strain DUN1, stronger effect = lower value
[4] = S. cerevisiae deletion strains, locus YDL134C, strain PPH21, stronger effect = lower value
[5] = S. cerevisiae deletion strains, locus YDR150W, strain NUM1, stronger effect = lower value
[6] = S. cerevisiae deletion strains, locus YEL061C, strain CIN8, stronger effect = lower value
[7] = S. cerevisiae deletion strains, locus YGR078C, strain PAC10, stronger effect = lower value
[8] = S. cerevisiae deletion strains, locus YHR030C, strain SLT2, stronger effect = lower value
[9] = S. cerevisiae deletion strains, locus YHR087W, strain rtc3, stronger effect = lower value
[10] = S. cerevisiae deletion strains, locus YJR043C, strain POL32, stronger effect = lower value
[11] = S. cerevisiae deletion strains, locus YJR075W, strain HOC1, stronger effect = lower value
[12] = S. cerevisiae deletion strains, locus YLR039C, strain RIC1, stronger effect = lower value
[13] = S. cerevisiae deletion strains, locus YLR058C, strain SHM2 (second series), stronger effect = lower value
[14] = S. cerevisiae deletion strains, locus YLR085C, strain ARP6, stronger effect = lower value
[15] = S. cerevisiae deletion strains, locus YLR262C, strain YPT6, stronger effect = lower value
[16] = S. cerevisiae deletion strains, locus YML094W, strain GIM5, stronger effect = lower value
[17] = S. cerevisiae deletion strains, locus YMR219W, strain ESC1, stronger effect = lower value
[18] = S. cerevisiae deletion strains, locus YMR263W, strain SAP30, stronger effect = lower value
[19] = S. cerevisiae deletion strains, locus YNL153C, strain GIM3, stronger effect = lower value
[20] = S. cerevisiae deletion strains, locus YNL298W, strain CLA4 (second series), stronger effect = lower value
[21] = S. cerevisiae deletion strains, locus YNL322C, strain KRE1, stronger effect = lower value
[22] = S. cerevisiae deletion strains, locus YNR030W, strain Alg12, stronger effect = lower value
[23] = S. cerevisiae deletion strains, locus YOL006C, strain TOP1, stronger effect = lower value
[24] = S. cerevisiae deletion strains, locus YPL241C, strain CIN2, stronger effect = lower value
[25] = S. cerevisiae deletion strains, locus YPR135W, strain CTF4, stronger effect = lower value

Measured: normalized growth

C=Cc1c(SC)sc(C(=O)O)c1C
inactive: [4] 1.01 | [5] 0.869 | [6] 0.999 | [8] 1.05 | S. cerevisiae deletion strains, locus YJL187C, strain SWE1, stronger effect = lower value 1.05 | [12] 0.795 | [14] 1.05 | [16] 1.01 | S. cerevisiae deletion strains, locus YNL128W, strain TEP1, stronger effect = lower value 1.04 | [20] 1.02 | [22] 0.979 | [23] 1.07 | [24] 0.966 | [25] 1.1
active: [1] 0.869 | [2] 0.766 | S. cerevisiae deletion strains, locus YCL061C, strain MRC1, stronger effect = lower value 0.746 | [3] 0.705 | [7] 0.794 | [9] 0.761 | [10] 0.807 | [11] 0.636 | [13] 0.889 | [15] 0.776 | [17] 0.804 | [18] 0.869 | [19] 0.771 | [21] 0.865

N#CCCC1(CCC#N)c2ccccc2-c2ccccc21
inactive: [1] 0.99 | [2] 1.02 | [3] 1.03 | [4] 1.02 | [5] 1.01 | [6] 1.01 | [7] 1.01 | [8] 1.05 | [9] 1.03 | [10] 1.01 | [11] 1.01 | [12] 1.06 | [13] 1.01 | [14] 1.03 | [15] 1.01 | [16] 1.03 | [17] 1.03 | [18] 1.02 | [19] 1.04 | [20] 1.01 | [21] 1.01 | [22] 1 | [23] 1.08 | S. cerevisiae deletion strains, locus YPL055C, strain LGE1, stronger effect = lower value 1.03 | [24] 1.01 | [25] 1.11 | S. cerevisiae strains, strain wild type, stronger effect = lower value 1.03
